Molecules are shown by their SMILES. The source made the active and inactive calls. Rule for the calls: active = hit-call score of the fitted dose curve at least 0.9, where 1 is the maximum; inactive = score below 0.9.

Consider four compounds from PubChem BioAssay (EPA / NIEHS).

The nature of test [1]: ATG_GRE_CIS: Attagene CIS-FACTORIAL HepG2 Assay for human Glucocorticoid Response Elements (GRE) (AID 2282947). The conditions noted are these: HepG2 GRE cis-reporter, Attagene multiplex mRNA; actives raise or lower the signal. Summed up: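 Transiently transfected HepG2 cells carrying GRE cis-reporter units (endogenous TF activity) dosed 24 h; reporter mRNA quantified by RT-PCR, 6-FAM labelling, HpaI digestion and capillary electrophoresis. Bidirectional fit versus DMSO baseline.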

Test [2] can be described thus: ATG_ISRE_CIS: Attagene CIS-FACTORIAL HepG2 Assay for human Interferon Regulatory Factor 1 (IRF1) binding to an Interferon-Stimulated Response Element (ISRE) (AID 2282948). The settings on record: HepG2 ISRE cis-reporter (Attagene), mRNA transcription readout; actives raise or lower the signal. In a few lines:
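HepG2 cells transiently transfected with multiplexed cis-promoter reporter units; after 24 h compound exposure, reporter mRNA quantified by RT-PCR, FAM labelling, HpaI digestion and capillary electrophoresis. Bidirectional fit versus DMSO baseline.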

Test [3] is described as follows: ATG_M_32_CIS: Attagene CIS-FACTORIAL HepG2 Assay for M32 Transcription Factor (Internal Marker) (AID 2282949).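 Note: background control marker of the multiplexed CIS panel rather than a real target.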 The settings on record: HepG2 Attagene cis-factorial M32 reporter, mRNA; actives raise or lower the signal. Summed up:
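Fluorescent capillary electrophoresis peaks of HpaI-digested, FAM-labelled RT-PCR reporter products give the signal. Source: transiently transfected human liver HepG2 cells, 24 h after chemical dosing; bidirectional fitting against DMSO.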

Test [4] can be described thus: ATG_M_06_CIS: Attagene CIS-FACTORIAL HepG2 Assay for M06 Transcription Factor (Internal Marker) (AID 2282950). The settings on record: HepG2 Attagene CIS-FACTORIAL M06 internal marker reporter; actives raise or lower the signal. Summed up: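 Cells (HepG2, transiently carrying cis-driven reporter units) receive chemical for 24 h before RNA isolation. Reporter cDNA is PCR-amplified, FAM-labelled by primer extension, HpaI-digested and sized on a capillary analyser.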

The target in test [5] is Hypoxia-inducible factor 1-alpha (Homo sapiens) (UniProt Q16665). As to the kind of experiment: ATG_HIF1a_CIS: Attagene CIS-FACTORIAL HepG2 Assay for human Hypoxia Inducible Factor 1 (HIF1A) (AID 2282951). The settings on record: HepG2 Attagene cis-factorial HIF1a reporter transcription; actives raise or lower the signal. In a few lines: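 Transient MRTU transfection of human HepG2 liver cells, 24 h compound treatment, then total RNA isolation, oligo(dT) reverse transcription, PCR amplification, fluorescent labelling and capillary electrophoresis of reporter fragments. Gain or loss relative to DMSO.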
Sequence of Hypoxia-inducible factor 1-alpha (Homo sapiens) (Q16665 whole entry, looked up, the tested form may be a part): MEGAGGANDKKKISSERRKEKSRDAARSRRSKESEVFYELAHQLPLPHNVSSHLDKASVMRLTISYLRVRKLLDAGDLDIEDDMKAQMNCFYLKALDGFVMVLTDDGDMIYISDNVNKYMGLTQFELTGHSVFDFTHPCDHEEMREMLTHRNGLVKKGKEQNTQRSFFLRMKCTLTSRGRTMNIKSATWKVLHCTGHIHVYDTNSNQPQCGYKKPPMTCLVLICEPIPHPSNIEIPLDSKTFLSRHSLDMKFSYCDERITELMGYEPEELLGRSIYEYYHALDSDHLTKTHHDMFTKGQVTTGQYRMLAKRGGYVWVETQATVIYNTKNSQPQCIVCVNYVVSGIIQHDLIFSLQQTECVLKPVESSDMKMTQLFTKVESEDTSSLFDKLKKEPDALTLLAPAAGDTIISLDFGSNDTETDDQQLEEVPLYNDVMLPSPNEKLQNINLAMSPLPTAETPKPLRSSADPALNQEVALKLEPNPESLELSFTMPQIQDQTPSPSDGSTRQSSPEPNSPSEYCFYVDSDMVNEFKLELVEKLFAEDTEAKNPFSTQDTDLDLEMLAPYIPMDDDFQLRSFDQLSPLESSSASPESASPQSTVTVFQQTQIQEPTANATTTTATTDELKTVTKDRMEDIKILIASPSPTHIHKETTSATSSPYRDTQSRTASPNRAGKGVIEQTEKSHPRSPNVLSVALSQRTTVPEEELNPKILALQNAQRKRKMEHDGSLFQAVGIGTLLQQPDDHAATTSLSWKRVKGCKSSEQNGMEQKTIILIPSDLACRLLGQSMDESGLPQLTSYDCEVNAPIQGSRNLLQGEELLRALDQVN

In test [6] the target is Hepatocyte nuclear factor 6 (Homo sapiens) (UniProt Q9UBC0). As to the kind of experiment: ATG_HNF6_CIS: Attagene CIS-FACTORIAL HepG2 Assay for human Hepatocyte Nuclear Factor 6 (HNF6) (AID 2282952). The conditions noted are these: HepG2 Attagene cis-factorial HNF6 reporter transcription; actives raise or lower the signal. Summed up:
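Transiently transfected HepG2 cells expressing cis-regulated reporter transcription units were exposed to chemical for 24 h in a 24-well format. Reporter transcript abundance was determined by fluorescence capillary electrophoresis.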

Test [7] addresses Heat shock factor protein 1 (Homo sapiens) (UniProt Q00613). The experiment in a line: ATG_HSE_CIS: Attagene CIS-FACTORIAL HepG2 Assay for human Heat Shock Transcription Factor 1 (HSE) (AID 2282953). The conditions noted are these: HepG2 HSE cis-reporter, Attagene RNA transcription; actives raise or lower the signal. Summed up: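 Liver-derived HepG2 cells carry transiently introduced multiple reporter units governed by cis promoters. Reporter RNA measured 24 h post-dose through reverse transcription, PCR amplification, fluorescent labelling and capillary electrophoresis, normalised to DMSO.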

The nature of test [8]: ATG_MRE_CIS: Attagene CIS-FACTORIAL HepG2 Assay for human Metal Responsive Element (MRE) (AID 2282954). The settings on record: HepG2 MRE cis-reporter transcription, Attagene multiplex; actives raise or lower the signal. Summed up: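 HepG2 cells transiently transfected with cis-element-driven reporter units; mRNA measured 24 h after dosing. Reporter transcripts quantified by RT-PCR, FAM labelling, HpaI digestion and capillary electrophoresis; bidirectional fit versus DMSO.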

Test [9] is described as follows: ATG_PBREM_CIS: Attagene CIS-FACTORIAL HepG2 Assay for human Phenobarbital-responsive Enhancer Module (PBREM) (AID 2282955). The settings on record: HepG2 PBREM cis-reporter, Attagene multiplexed transcription; actives raise or lower the signal. Summed up:
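Endogenous transcription factors in human liver HepG2 cells drive a PBREM cis-element reporter, whose transcript level after 24 h treatment is quantified by RT-PCR with capillary electrophoresis; activity fitted in both directions against DMSO.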

For test [10], the target named is Paired box protein Pax-6 (Homo sapiens) (UniProt P26367). The experiment in a line: ATG_Pax6_CIS: Attagene CIS-FACTORIAL HepG2 Assay for human Paired Box 6 (PAX6) (AID 2282956). The conditions noted are these: HepG2 CIS-FACTORIAL PAX6 reporter transcription, RNA readout; actives raise or lower the signal. In a few lines:
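HepG2 cells transiently transfected with multiplexed cis-promoter reporter units (endogenous TF activity) were dosed for 24 h. Reporter mRNA was quantified by RT-PCR, 6-FAM labeling, HpaI digestion and capillary electrophoresis; bidirectional fitting versus DMSO baseline.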

Test [11] is described as follows: ATG_PXRE_CIS: Attagene CIS-FACTORIAL HepG2 Assay for human Pregnane X Receptor Element (PXRE) (AID 2282957). The conditions noted are these: HepG2 Attagene CIS-FACTORIAL PXRE reporter, mRNA; actives raise or lower the signal. In a few lines: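 Cis-element reporter mRNA in human hepatoma HepG2 cells is measured 24 h post-dosing by RT-PCR, primer-extension labeling and capillary electrophoresis; gain or loss of signal is fitted relative to DMSO.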

The nature of test [12]: ATG_PPRE_CIS: Attagene CIS-FACTORIAL HepG2 Assay for human Peroxisome Proliferator-activated Response Element (PPRE) (AID 2282958). The conditions noted are these: HepG2 PPRE cis-element reporter, Attagene transcription factor profiling; actives raise or lower the signal. Summed up: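 HepG2, transient MRTU transfection (cis promoter elements, endogenous TFs). 24 h dosing. RNA → oligo(dT) RT → PCR → 6-FAM primer extension → HpaI digest → CE. Bidirectional fit vs DMSO.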

A short description of test [13]: ATG_RORE_CIS: Attagene CIS-FACTORIAL HepG2 Assay for human RAR-related Orphan Receptor Element (RORE) (AID 2282959). The settings on record: HepG2 Attagene cis-factorial RORE reporter, mRNA; actives raise or lower the signal. Summed up: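 Transient MRTU transfection of human HepG2 liver cells (FuGene 6); 24 h compound exposure; TriZol RNA, oligo(dT) RT, PCR, FAM labeling, HpaI cut, CE fragment analysis. DMSO = negative control/baseline.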

Test [14] can be described thus: ATG_Sox_CIS: Attagene CIS-FACTORIAL HepG2 Assay for human SRY-box transcription factor (SOX) (AID 2282960). The conditions noted are these: HepG2 Attagene cis-factorial SOX reporter, mRNA; actives raise or lower the signal. Summed up:
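Endogenous factor activity in human liver HepG2 cells carrying transfected cis-regulated reporter units. RNA taken 24 h post-dose, reverse-transcribed, PCR-amplified and sized by capillary electrophoresis. Gain or loss of signal fitted relative to DMSO.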

The target in test [15] is Transcription factor Sp1 (Homo sapiens) (UniProt P08047). The experiment in a line: ATG_Sp1_CIS: Attagene CIS-FACTORIAL HepG2 Assay for human Specificity Protein 1 (Sp1) (AID 2282961). The conditions noted are these: HepG2 Sp1 cis-reporter transcription, actives raise or lower the signal. In a few lines:
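Transient MRTU-transfected HepG2, 24 h compound exposure. Total RNA → oligo(dT) RT → PCR of reporter → 6-FAM primer extension → HpaI digest → CE. Endpoint fitted both directions vs DMSO.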

A short description of test [16]: ATG_SREBP_CIS: Attagene CIS-FACTORIAL HepG2 Assay for human Sterol Regulatory Element Binding (SREBP) (AID 2282962). The settings on record: HepG2 Attagene cis-factorial SREBP reporter, mRNA; actives raise or lower the signal. Summed up: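 HepG2 cells transiently transfected with multiplexed cis-element reporter units report endogenous transcription factor activity. After 24 h of chemical exposure, reporter mRNA was quantified by RT-PCR, 6-FAM labelling, HpaI digestion and capillary electrophoresis; bidirectional fits used DMSO as baseline.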

Test [17] deals with Signal transducer and activator of transcription 3 (Homo sapiens) (UniProt P40763). As to the kind of experiment: ATG_STAT3_CIS: Attagene CIS-FACTORIAL HepG2 Assay for human Signal Transducer and Activator of Transcription 3 (STAT3) (AID 2282963). The settings on record: HepG2, Attagene cis-factorial STAT3 reporter transcription; actives raise or lower the signal. Summed up: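 HepG2 cells transiently transfected with multiple cis-element-driven reporter units report endogenous transcription factor activity. After 24 h compound exposure, reporter mRNA is measured by RT-PCR, 6-FAM labelling, HpaI digestion and capillary electrophoresis. Fitted bidirectionally versus DMSO.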
Sequence of Signal transducer and activator of transcription 3 (Homo sapiens) (P40763 whole entry, looked up): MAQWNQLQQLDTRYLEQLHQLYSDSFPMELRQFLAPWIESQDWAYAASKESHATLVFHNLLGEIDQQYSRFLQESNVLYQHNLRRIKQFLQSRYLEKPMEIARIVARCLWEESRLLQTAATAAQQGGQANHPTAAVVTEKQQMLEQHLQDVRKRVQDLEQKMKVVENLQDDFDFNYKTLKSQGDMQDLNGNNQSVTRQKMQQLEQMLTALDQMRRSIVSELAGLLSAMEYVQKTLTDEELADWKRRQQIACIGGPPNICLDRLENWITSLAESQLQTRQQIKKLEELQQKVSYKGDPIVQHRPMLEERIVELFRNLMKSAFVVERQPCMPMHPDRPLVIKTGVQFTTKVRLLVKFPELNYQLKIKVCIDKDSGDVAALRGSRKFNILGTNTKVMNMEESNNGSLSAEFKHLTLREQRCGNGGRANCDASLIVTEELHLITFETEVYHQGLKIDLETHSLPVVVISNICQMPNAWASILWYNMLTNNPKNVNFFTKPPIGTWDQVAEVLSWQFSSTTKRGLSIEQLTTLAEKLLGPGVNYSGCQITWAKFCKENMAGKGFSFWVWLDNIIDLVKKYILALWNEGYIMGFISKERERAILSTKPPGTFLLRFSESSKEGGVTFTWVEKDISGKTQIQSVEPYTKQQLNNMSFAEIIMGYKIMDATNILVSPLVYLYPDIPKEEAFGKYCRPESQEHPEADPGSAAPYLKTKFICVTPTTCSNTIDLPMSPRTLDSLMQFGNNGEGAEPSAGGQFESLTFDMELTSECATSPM

A short description of test [18]: ATG_TCF_b_cat_CIS: Attagene CIS-FACTORIAL HepG2 Assay for human T-Cell-Factor with beta-catenin (TCF/b-cat) (AID 2282965). The settings on record: HepG2 TCF/beta-catenin cis-reporter transcription, actives raise or lower the signal. In a few lines:
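HepG2, transient MRTU transfection, cis-element-driven reporters (endogenous TFs). 24 h compound exposure. Readout: reporter mRNA by RT-PCR + 6-FAM primer extension, HpaI digest, capillary electrophoresis. Gain/loss fit vs DMSO baseline.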

A short description of test [19]: ATG_TA_CIS: Attagene CIS-FACTORIAL HepG2 Assay for human TA Basal Promoter (AID 2282964). The conditions noted are these: HepG2 Attagene CIS-factorial TA basal promoter reporter; actives raise or lower the signal. Summed up:
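Background internal-marker endpoint from a 52-component HepG2 cis-reporter panel. Cells treated 24 h; reporter transcripts quantified via RT-PCR and CE fluorescence against DMSO baseline.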

Sequence of Transcription factor Sp1 (Homo sapiens) (P08047 whole entry, looked up): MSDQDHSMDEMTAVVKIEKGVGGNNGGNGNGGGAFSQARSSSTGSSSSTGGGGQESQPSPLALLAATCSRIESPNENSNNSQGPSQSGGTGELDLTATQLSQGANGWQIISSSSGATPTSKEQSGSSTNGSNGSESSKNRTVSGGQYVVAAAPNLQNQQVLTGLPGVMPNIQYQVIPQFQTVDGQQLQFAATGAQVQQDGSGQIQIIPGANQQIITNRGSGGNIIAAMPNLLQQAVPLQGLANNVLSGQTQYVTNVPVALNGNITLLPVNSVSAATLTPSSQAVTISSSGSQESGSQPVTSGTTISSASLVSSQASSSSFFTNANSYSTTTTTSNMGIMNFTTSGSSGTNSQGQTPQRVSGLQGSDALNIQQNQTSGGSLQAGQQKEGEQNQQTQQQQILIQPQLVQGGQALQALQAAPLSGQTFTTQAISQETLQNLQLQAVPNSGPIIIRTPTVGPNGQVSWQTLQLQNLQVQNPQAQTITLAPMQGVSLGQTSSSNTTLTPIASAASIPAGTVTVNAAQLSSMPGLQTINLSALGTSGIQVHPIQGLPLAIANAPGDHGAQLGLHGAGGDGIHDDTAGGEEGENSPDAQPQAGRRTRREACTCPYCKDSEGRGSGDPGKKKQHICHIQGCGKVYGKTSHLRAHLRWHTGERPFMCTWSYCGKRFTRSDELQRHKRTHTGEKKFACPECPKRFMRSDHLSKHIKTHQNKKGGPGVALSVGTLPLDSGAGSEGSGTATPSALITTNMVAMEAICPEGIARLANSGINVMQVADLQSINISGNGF
Sequence of Heat shock factor protein 1 (Homo sapiens) (Q00613 whole entry, looked up): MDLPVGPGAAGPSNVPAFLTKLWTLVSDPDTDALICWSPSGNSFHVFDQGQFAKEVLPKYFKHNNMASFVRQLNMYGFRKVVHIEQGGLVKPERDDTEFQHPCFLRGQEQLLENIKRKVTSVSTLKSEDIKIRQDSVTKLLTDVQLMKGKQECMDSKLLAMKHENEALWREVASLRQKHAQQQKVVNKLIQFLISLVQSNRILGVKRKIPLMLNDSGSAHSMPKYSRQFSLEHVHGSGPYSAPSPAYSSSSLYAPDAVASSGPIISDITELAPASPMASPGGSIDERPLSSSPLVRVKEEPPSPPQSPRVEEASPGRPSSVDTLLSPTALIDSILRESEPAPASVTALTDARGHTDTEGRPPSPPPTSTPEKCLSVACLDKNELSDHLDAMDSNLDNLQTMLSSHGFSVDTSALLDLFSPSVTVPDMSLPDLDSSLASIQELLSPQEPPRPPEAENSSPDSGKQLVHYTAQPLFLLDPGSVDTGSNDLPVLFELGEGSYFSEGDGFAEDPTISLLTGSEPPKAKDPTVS
Sequence of Paired box protein Pax-6 (Homo sapiens) (P26367 whole entry, looked up): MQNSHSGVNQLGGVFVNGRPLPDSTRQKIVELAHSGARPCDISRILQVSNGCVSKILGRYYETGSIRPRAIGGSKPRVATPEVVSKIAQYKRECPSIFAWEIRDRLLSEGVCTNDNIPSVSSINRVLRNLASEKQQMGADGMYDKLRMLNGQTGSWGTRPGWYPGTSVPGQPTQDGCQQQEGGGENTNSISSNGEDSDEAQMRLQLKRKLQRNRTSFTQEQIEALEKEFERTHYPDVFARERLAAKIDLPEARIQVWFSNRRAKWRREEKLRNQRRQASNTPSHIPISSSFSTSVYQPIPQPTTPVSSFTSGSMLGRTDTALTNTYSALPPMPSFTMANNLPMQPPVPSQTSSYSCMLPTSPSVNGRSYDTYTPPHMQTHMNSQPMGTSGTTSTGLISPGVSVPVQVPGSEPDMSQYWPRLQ
Sequence of Hepatocyte nuclear factor 6 (Homo sapiens) (Q9UBC0 whole entry, looked up): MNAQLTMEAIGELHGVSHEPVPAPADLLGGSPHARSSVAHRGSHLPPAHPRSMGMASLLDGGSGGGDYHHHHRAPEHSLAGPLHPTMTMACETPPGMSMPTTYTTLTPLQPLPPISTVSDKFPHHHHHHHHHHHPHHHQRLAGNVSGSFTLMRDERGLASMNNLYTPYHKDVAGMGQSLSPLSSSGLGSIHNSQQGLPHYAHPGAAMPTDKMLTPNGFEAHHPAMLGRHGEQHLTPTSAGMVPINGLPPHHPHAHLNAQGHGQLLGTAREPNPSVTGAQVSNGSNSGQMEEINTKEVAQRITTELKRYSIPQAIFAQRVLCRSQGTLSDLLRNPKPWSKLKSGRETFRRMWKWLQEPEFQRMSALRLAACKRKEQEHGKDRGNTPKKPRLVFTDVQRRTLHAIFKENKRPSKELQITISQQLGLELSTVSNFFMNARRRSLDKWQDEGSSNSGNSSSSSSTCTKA

The AC50 is the concentration at which the activity in the assay is half-maximal. For the compound `CCCCC(CC)COC(=O)c1ccccc1O` (centres undefined), the result in [1], in [2], in test [3], in test [4], in test [5] and in test [6] was inactive. In addition, the outcome in test [7], in [8], in [9], in [10], in test [12] and in test [13] was inactive. The call in test [14], in test [15], in test [16], in test [17] and in [18] was inactive. Moreover, the AC50 in [11] was 15.3 µM (active).

Regarding `CCCCCCCCCCOC(C)=O`, the compound was classed as inactive in [1], in test [2], in [3], in [4], in [5] and in [7]. In addition, the result in test [8], in test [9], in test [10], in [11], in test [12] and in test [14] was inactive. Besides, the outcome in test [15], in test [16], in test [17], in [19] and in [18] was inactive.

Turning to `[Cl][In]([Cl])[Cl]`, the outcome in test [1], in test [2], in test [3], in [4], in test [5] and in [6] was inactive. Besides, the call in test [8], in test [9], in test [10], in [11], in test [13] and in test [14] was inactive. Also, the call in test [15], in test [16], in test [17], in test [19] and in test [18] was inactive.

In the case of `O=C(Oc1ccccc1)c1ccc2ccccc2c1O`, the compound was called inactive in test [1], in test [2], in [3], in test [4], in test [10] and in test [14]. For the same compound, the result in test [15], in [16] and in test [18] was inactive. Besides, the AC50 was 34.6 µM (active) in [5]; 66.2 µM (active) in test [7]; 57.2 µM (active) in test [8]; 24.8 µM (active) in [9]; 21.5 µM (active) in [11]; 34.3 µM (active) in test [13]. Besides, the values for the concentration at half-maximal activity (AC50) in test [17] and in test [19] were 26.1 µM (active) and 54.9 µM (active), respectively.
